In PubChem BioAssay AID651820 (National Center for Advancing Translational Sciences (NCATS), 2012):
The campaign covered roughly 340,000 compounds. About 12,000 (3.5%) were called active. Where a call stands in place of a potency, no number is given. Not shown: some 18% with an inconclusive outcome. The sample holds actives, similar compounds and a random draw of the others, so the mix is not that of the screen. Unmarked numbers belong to inactive results. Calls follow the shape of the dose curve; as a rule, active = well fitted inhibition curve with a large enough effect; inconclusive = small, poorly fitted or top-dose-only effect, or another doubt; inactive = no such curve, though single readings can be large or run the other way.

Experiment: qHTS Assay for Inhibitors of Hepatitis C Virus (HCV)
Conditions: Huh7.5.1 HCVcc-Cre infection, luciferase reporter, 44 h; series mostly up to 41.8 µM
Source text: Hepatitis C virus (HCV) infects about 200 million people in the world. Many infected people progress to chronic liver disease including cirrhosis with a risk of developing liver cancer. To date, there is no effective vaccine for hepatitis C. Current therapy based on interferon is only effective in about half of the patients and is associated with significant adverse effects. The fraction of people with HCV who can complete a successful treatment is estimated to be no more than 10 percent. Recent development of direct-acting antivirals against HCV, such as protease and polymerase inhibitors, is promising but still requires combination with peginterferon and ribavirin for maximal efficacy. In addition, these agents are associated with high rate of resistance and many have significant side effects. Due to the lack of a culture system for infectious HCV, the search for new HCV drugs has been greatly hampered. […] High-throughput screening (HTS) with an infectious HCV system would cover the complete spectrum of potentially druggable targets in all stages of HCV lifecycle, and would have more biological relevance than other cell-based assays. Moreover, targeting several key processes in the viral life cycle may not only increase antiviral efficacy; more importantly, it may also reduce the capacity of the virus to develop resistance to the compound. The goal of this project is to identify novel HCV inhibitors as new therapies for hepatitis C, using a highly sensitive and specific assay platform which is based on a HCV infectious cell culture system established in the laboratory and adapted for high-throughput HCV drug screen. NIH Chemical Genomics Center [NCGC] NIH Molecular Libraries Probe Centers Network [MLPCN] MLPCN Grant: MH095511 Assay Submitter (PI): Jake Liang, NIDDK
The assay will start with plating 1,000 cells/well in 3 µL volume and culture for 4 h. Then 23 nL of compounds from the library collection will be added to each well, followed by adding 2.5 µL of HCVcc-Cre virus (~ 0.5 moi) and further cultured for 44 h before the luciferase assay. A volume of 4.5 µL luciferase substrates will be added to each well and the plates will be incubated at room temperature for 15 min. and then read for 15 sec. for the luciferase activity
With `O=C(NCCN1CCOCC1)c1cccc(S(=O)(=O)Nc2ccc(F)cc2)c1` the Potency was “inactive”.
`CC(C)(C)OC(=O)N(Cc1ccccc1)Cc1ccc(OCc2cccc(NC(=O)c3ccccc3)c2)cc1` showed an activity change, negative = inhibition of -4.99% [at 8.37 µM].
In the case of `CC(C)Cn1c(SCC(=O)Nc2ccc(Cl)cc2F)nc(O)cc1=O`, the Potency is reported as “inactive”.
For `O=C(CN1CCN(C2CCS(=O)(=O)C2)CC1)N1N=C(c2ccc(Cl)cc2)CC1c1ccco1` (stereo unspecified), the Potency was “inactive”.
With `O=c1[nH]c(CN2CCOCC2)nc2cc(Cl)ccc12` the Potency was “inactive”.
For `CCN(C(=O)COC(=O)c1c(C)nn(-c2ccccc2)c1Cl)c1c(N)n(Cc2ccccc2)c(=O)[nH]c1=O`, the Potency was “inactive”.
For `CC(NC(=O)CSc1nc2c(cc1C#N)CN(C)CC2)c1ccccc1` (stereo unspecified), the Potency was “inactive”.
For `Cc1cccc(-c2ncc(CN3CCC(CO)(CCCc4ccccc4)CC3)cn2)c1`, the Potency was 10 µM (active).
With `Cc1ccc(NS(=O)(=O)c2ccc(C(=O)NCCCN3CCOCC3)cc2)cc1` the Potency was “inactive”.
In the case of `CCCCN(C(=O)c1cccc(N2C(=O)c3ccccc3C2=O)c1)c1c(N)n(CCCC)c(=O)[nH]c1=O`, the Potency is reported as “inactive”.
In the case of `COc1ccccc1C(=O)COC(=O)COc1ccc(C#N)cc1`, the Potency is reported as “inactive”.
In the case of `O=C(CNS(=O)(=O)c1ccc2c(c1)OCCCO2)N1CCN(c2ccc(F)cc2)CC1`, the Potency is reported as “inactive”.
With `S=c1[nH]nc(NCCc2ccccc2)s1` the Potency was “inactive”.
For `COc1cccc(CNC(=O)COC(=O)CN2C(=O)NC3(CCCCC3C)C2=O)c1` (stereo unspecified), the Potency was “inactive”.
In the case of `CC(=O)Nc1ccc(S(=O)(=O)N2CCN(c3ccc([N+](=O)[O-])c(NCCN4CCOCC4)c3)CC2)cc1`, the Potency is reported as “inactive”.
With `COc1ccc(Nc2cc(Cl)ccc2C(=O)O)cn1` the Potency was “inactive”.
For `Cc1nc2ccc(N)nc2nc1C`, the Potency was “inactive”.
With `O=C(CCC(=O)c1ccccc1)NCc1cccc(C(F)(F)F)c1` the Potency was “inactive”.
In the case of `CC(=O)N1c2ccc(S(=O)(=O)N3CCCC(C(=O)Nc4cccc(F)c4)C3)cc2CC1C` (stereo unspecified), the Potency is reported as 11.2 µM (active).
In the case of `O=C1/C(=C\c2cccnc2)CN(Cc2ccccc2)C/C1=C\c1cccnc1`, the Potency is reported as 6.31 µM (active).
In the case of `CCCOc1ccc(Cc2c(O)nc(SC)[nH]c2=O)cc1C`, the Potency is reported as “inactive”.
With `O=C(Nc1ccncc1)c1ccc(Cl)c([N+](=O)[O-])c1` the Potency was “inactive”.
In the case of `CC(C)(C)c1ccc(S(=O)(=O)N2CCN(C(=O)c3ccc4c(c3)C(=O)N(Cc3ccncc3)C4=O)CC2)cc1`, the Potency is reported as “inactive”.
In the case of `CC(=O)Nc1ccc(NC(=O)COC(=O)c2ccccc2C(=O)c2ccccc2)cc1`, the Potency is reported as “inactive”.
For `CCCCN1C(N)=NC[C@@H]1CC1CCCCC1`, the Potency was “inactive”.
For `O=c1c2ccccc2nc2n1C(CSCc1ccccc1)CS2` (stereo unspecified), the Potency was 14.1 µM (active).
In the case of `CCCN(CC(=O)Nc1ccccc1C)C(=O)c1ccc(OCC(=O)N2CCOCC2)c(OCC)c1`, the Potency is reported as “inactive”.
In the case of `Cc1ccc(NC(=O)CC(=O)Nc2ccc(C)cc2)cc1`, the Potency is reported as “inactive”.
In the case of `CC(=O)c1c(C)[nH]c(C(=O)COc2ccc3c(C)cc(=O)oc3c2)c1C`, the Potency is reported as “inactive”.
In the case of `O=c1c2ccccc2nc2n1C(CSc1ccc(F)cc1)CN2` (stereo unspecified), the Potency is reported as “inactive”.
For `COc1cc(OC)cc(C(=O)NC(C(=O)N2CCC2)C(C)C)c1` (stereo unspecified), the Potency was “inactive”.
For `Cc1cccc(NC(=O)c2ccc3c(=O)n(CC4CCCO4)c(=S)[nH]c3c2)c1` (stereo unspecified), the Potency was 11.2 µM (active).
In the case of `CCOC(=O)c1ccc(NC(=O)C2CC(=O)N(c3ccc4c(c3)OCCO4)C2)cc1` (stereo unspecified), the Potency is reported as “inactive”.
With `COc1ccccc1C(=O)c1ccccc1C(=O)c1ccccc1` the Potency was “inactive”.
With `CNC(=O)c1ccsc1NC(=O)c1ccc(S(=O)(=O)N2CCOCC2)cc1` the Potency was “inactive”.
For `Cc1cc2oc3ccc(NCCC4CCCN4C)cc3c(=O)c2cc1C` (stereo unspecified), the Potency was 14.1 µM (active).
With `COc1ccc(CNCCc2ccc3c(c2)OCO3)c(OC)c1OC` the Potency was “inactive”.
With `Cc1csc(NC(=S)Nc2cccc(Cl)c2)n1` the Potency was 12.6 µM (active).
For `COc1ccc([N+](=O)[O-])cc1-c1nc2ccccc2nc1-c1ccccc1`, the Potency was “inactive”.
Work on `CC[C@]1(C(=O)OC)[C@H]2C(=O)N(Cc3ccccc3)C(=O)[C@H]2[C@H]2CN=C(SCc3ccc(C#N)cc3)N21` yielded an activity change, negative = inhibition of -29.6% [at 8.37 µM].
With `COc1ccccc1NC1=NC(c2ccc(Cl)cc2)N=C(N)N1` (stereo unspecified) the Potency was 10 µM (active).
In the case of `COC(=O)c1sc(NC(=O)c2ccc(OC)cc2OC)nc1C`, the Potency is reported as “inactive”.
In the case of `CCOC(=O)C1(CCOc2ccccc2)CCN(Cc2cc(OC)c(O)cc2Cl)CC1`, the Potency is reported as 11.2 µM (active).
In the case of `COc1ccccc1NC(=O)CSc1nnc(Cc2cccn2C)n1-c1ccc(F)cc1`, the Potency is reported as “inactive”.
For `O=C(CCNS(=O)(=O)c1ccccc1C(F)(F)F)Nc1ccncc1`, the Potency was “inactive”.
With `Cc1cc(Nc2ccccc2)n(C(=O)c2ccc(N)cc2)n1` the Potency was 12.6 µM (active).
For `Cc1ccc(OC(=O)c2cc3ccccc3o2)cc1`, the Potency was “inactive”.
With `Cc1ccc(C(=O)OCC(=O)N2CC(C)CC(C)C2)cc1S(=O)(=O)N1CCCCC1` (stereo unspecified) the Potency was “inactive”.
With `O=C(COC(=O)/C=C/c1cccc(Cl)c1)NCc1cccs1` the Potency was “inactive”.
With `CCN(C[C@H]1N[C@@](CC)(C(=O)OC)[C@H]2C(=O)N(Cc3ccccc3)C(=O)[C@@H]12)S(=O)(=O)c1ccccc1` the Potency was “inactive”.
In the case of `COc1ccc(S(=O)(=O)NCCCCOc2ccc(Cl)cc2)cc1`, the Potency is reported as 25.1 µM (active).
